JMJD2A Tudor inh – blocks the human JMJD2A Tudor domain | hit rate 4.4% among 390,000 | Potency, µM (series often up to 114 µM), most hits filed as inhibitors | AID 504339 | AlphaScreen JMJD2A-Tudor / H3K4me3 peptide binding; further: nearly all actives have a fitted effect of over 50% in size
Sfp inh – inhibitors of Bacillus subtilis Sfp phosphopantetheinyl transferase; Q9F4F7; Biochemical Sfp PPTase activity, qHTS; Potency, µM, usual class: inhibitors; hit rate 3.5% among 310,000; AID 1490;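 further: the enzyme is Sfp with the accession as filed and its product quenches rhodamine fluorescence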
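Sfp 15 nM + cpd, 15 min RT; start w/ rhodamine-CoA 5 uM, BHQ-2-YbbR 12.5 uM (final); 50 mM Hepes pH 7.6, 10 mM MgCl2, 0.01% NP-40, 0.01% BSA; read 525/598 nm at 0 and 30 min.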
PLK1 PBD block – inhibitors of human PLK1 polo-box domain binding | AID 720504 | Potency, µM, most hits filed as inhibitors | P53350 | hit rate 2.8% among 360,000 | Plk1 PBD binding of FITC phosphopeptide, fluorescence polarization; further: series mostly up to about 57 µM; nearly all actives have a fitted effect of over 65% in size
G9a inh – G9a (human) methyltransferase inhibition; G9a H3K9 monomethylation, AlphaScreen, 2 h; hit rate 8.8% among 350,000; Potency, µM (doses to about 102 µM), usual class: inhibitors; further: nearly all actives have a fitted effect of over 75% in size
Target sequence (Q96KQ7 913-1193 limits assumed): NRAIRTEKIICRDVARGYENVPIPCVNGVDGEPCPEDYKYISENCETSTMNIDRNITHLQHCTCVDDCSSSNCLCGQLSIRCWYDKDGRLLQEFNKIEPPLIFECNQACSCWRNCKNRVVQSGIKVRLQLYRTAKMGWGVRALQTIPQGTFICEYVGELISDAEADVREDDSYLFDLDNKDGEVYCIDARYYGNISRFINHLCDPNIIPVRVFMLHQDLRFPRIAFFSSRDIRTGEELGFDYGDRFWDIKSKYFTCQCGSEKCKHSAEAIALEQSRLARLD
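G9a (20 nM) was preincubated 15 min with compound, then reacted 2 h at room temperature with 500 nM biotin-H3K9 peptide and 20 µM SAM. Monomethyl-H3K9 detected by AlphaScreen using anti-H3K9me1 antibody.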
HP1b binding inh – HP1-beta chromodomain-methylated histone interaction inhibition; AlphaScreen HP1-beta / biotin-H3K9me3 peptide binding; Potency, µM (doses to about 114 µM), most hits filed as inhibitors; P83916; hit rate 0.56% among 390,000; AID 540317; further: nearly all actives have a fitted effect of over 70% in size
Target sequence (P83916 whole entry, looked up): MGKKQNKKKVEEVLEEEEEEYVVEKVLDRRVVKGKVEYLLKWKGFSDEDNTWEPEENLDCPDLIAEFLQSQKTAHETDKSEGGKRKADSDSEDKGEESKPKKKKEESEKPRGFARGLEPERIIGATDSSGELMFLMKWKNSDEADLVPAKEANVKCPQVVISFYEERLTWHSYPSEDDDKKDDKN
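Compound inhibition of the preformed complex between 50 nM HP1-beta and 50 nM biotinylated H3K9me3 peptide was read by AlphaScreen. Buffer was PBS pH 7.4 with 0.01% Tween-20. Incubations ran 30 min at room temperature, with 10 ug/mL donor/acceptor beads.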
BAZ2B block – inhibitors of human BAZ2B bromodomain. Q9UIF8. AlphaScreen BAZ2B-H3K14Ac peptide displacement. Potency, µM (titrated, usually from 114 µM), actives largely listed as inhibitors. hit rate 4.4% among 360,000. AID 504333; further: nearly all actives have a fitted effect of over 60% in size
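Inhibition is scored as reduced AlphaScreen emission. The BAZ2B/b-H3(5-23)K14Ac complex (50 nM each) in PBS pH 7.4, 0.01% Tween-20 meets compound (up to 110 uM) for 30 min at RT before bead addition.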
Each line names hits and unclear results; the compound was inactive in the other large screens; ! = not active in a repeat. A selection: hits, their analogues and other compounds. The true share with any hit is near 12%. The call rests on the fitted dose curve; in most records, active means well fitted curve in the direction sought with a large enough effect; inconclusive means small, poorly fitted or top-dose-only effect, or another doubt; inactive means no such curve, though single readings can be large; an effect the other way counts as inactive or inconclusive.

O=C(OCc1cc(=O)n2nc(-c3cccs3)sc2n1)c1cccc(F)c1	JMJD2A Tudor inh inconclusive, BAZ2B block inconclusive (no result: Sfp inh, PLK1 PBD block)
O=S(=O)(NN1CCOCC1)c1ccc(Br)s1	PLK1 PBD block 3µM (no result: G9a inh)
NC(Cc1ccc(F)cc1)c1csc(Nc2ccc(C(F)(F)F)cn2)n1 (centres undefined)	none (no result: JMJD2A Tudor inh, Sfp inh, G9a inh, HP1b binding inh, BAZ2B block)
CCOc1cc(C2C3=C(CC(C)(C)CC3=O)OC3=C2C(=O)CC(C)(C)C3)cc([N+](=O)[O-])c1O	PLK1 PBD block 33.6µM, G9a inh inconclusive, BAZ2B block inconclusive
CCC(Sc1ccccn1)C(=O)Nc1cccc([N+](=O)[O-])c1 (centres undefined)	Sfp inh 56µM, PLK1 PBD block 21µM (no result: G9a inh)
COc1cc(-c2c(C#N)c(N)nc3[nH]c(=S)[nH]c(=O)c23)ccc1O	G9a inh 71µM
CCOc1ccccc1NC(=O)CC(c1ccc(F)cc1)N1Cc2ccccc2C1=O (centres undefined)	none (no result: Sfp inh, PLK1 PBD block)
COCc1cc(=O)n2[nH]c(-c3ccco3)cc2n1	G9a inh inconclusive
CN1C(=O)C(N=Nc2ccccc2C(=O)O)N(C)C1=S (centres undefined)	PLK1 PBD block inconclusive, G9a inh 1.8µM, BAZ2B block inconclusive
COc1cc(C2C(C(=O)c3ccco3)=C(O)C(=O)N2CCc2ccccc2)ccc1O (centres undefined)	JMJD2A Tudor inh inconclusive, G9a inh 39.8µM, BAZ2B block inconclusive
c1ccc(-c2ccc(-c3nccc4ccccc34)[nH]2)cc1	Sfp inh 50.1µM, G9a inh inconclusive, BAZ2B block inconclusive (no result: JMJD2A Tudor inh, PLK1 PBD block, HP1b binding inh)
Cc1ccc(C)c(N2CCN(c3nc4ccccc4c(=O)n3Cc3ccccc3)CC2)c1	none
Cc1ccc2scc(N3CCCCC3C)c(=O)c2c1 (centres undefined)	JMJD2A Tudor inh inconclusive (no result: Sfp inh, PLK1 PBD block)
O=C(c1ccco1)[C@@H]1[C@@H]2C(=O)N(c3ccc(F)cc3)C(=O)[C@@H]2[C@H]2C=Cc3ccccc3N21	JMJD2A Tudor inh inconclusive, Sfp inh 50.1µM, PLK1 PBD block inconclusive, G9a inh 6.31µM
Cc1ccc(-n2nnnc2SCC(=O)N2CC(=O)Nc3ccccc32)cc1	none
Cc1cc(/C=N/NC(=O)c2cccc(N(C)C)c2)c(C)n1-c1cc(C(=O)O)cc(C(=O)O)c1	JMJD2A Tudor inh 40µM, PLK1 PBD block inconclusive, G9a inh 11µM, HP1b binding inh 32µM (no result: BAZ2B block)
COc1ccc(-n2nc3c(N4CCC(C(=O)NCCc5ccco5)CC4)nnc(C)c3c2C)cc1	JMJD2A Tudor inh 50µM, PLK1 PBD block 27µM
O=C(Nn1cc(C(=O)Nc2ccccc2F)c2ccccc2c1=O)c1cnccn1	JMJD2A Tudor inh 28µM, BAZ2B block 28µM
O=C(O)Cn1cnc2scc(-c3ccccc3)c2c1=O	none (no result: G9a inh)
Cc1cc(NC(=O)C2CC2)ncc1NC(=O)c1ccccn1	Sfp inh inconclusive, PLK1 PBD block 27µM, G9a inh inconclusive, BAZ2B block 79µM
S=c1[nH]ccn1-c1ccccc1Cl	JMJD2A Tudor inh 22µM, G9a inh 16µM
Nc1ccc(CSc2ccc(Cl)cc2)c(Cl)c1	none (no result: Sfp inh, G9a inh, BAZ2B block)
O=C(NCCCn1ccnc1)C(=O)NCC1OCCN1S(=O)(=O)c1ccc(Cl)cc1 (centres undefined)	JMJD2A Tudor inh 79µM, BAZ2B block 13µM
O=C(NNC(=O)c1ccccc1[N+](=O)[O-])c1ccc(NS(=O)(=O)c2cccs2)cc1	G9a inh inconclusive
COc1ccc(C(=O)c2cc3ccc(O)cc3oc2=O)cc1	none
O=C(CCCN1C(=O)/C(=C/c2ccccc2)SC1=S)Nc1ccccc1O	none
O=C(Nc1ncc2c(n1)CC(c1ccco1)CC2=O)c1ccco1 (centres undefined)	Sfp inh 32µM
CCOc1cc(CN2CCN(c3ncccn3)CC2)ccc1OC	JMJD2A Tudor inh 2.8µM, HP1b binding inh inconclusive, BAZ2B block 79µM (no result: G9a inh)
COC(=O)c1cccc(N2C(=O)c3cccnc3C2=O)c1	JMJD2A Tudor inh 45µM, G9a inh inconclusive
Cc1ccc(C)c(OCCOCCN2CC(C)OC(C)C2)c1C (centres undefined)	JMJD2A Tudor inh 1µM, Sfp inh inconclusive, G9a inh 13µM, HP1b binding inh inconclusive, BAZ2B block 25µM
COc1ccc(NS(=O)(=O)c2cccc(C(=O)N/N=C/c3ccc4c(c3)OCCO4)c2)cc1	Sfp inh 16µM
O=C(Nc1ccccc1C(=O)O)c1cccc(NC(=O)c2ccc(Br)o2)c1	G9a inh 18µM
Cc1cccc(C(=O)NC(=S)Nc2ccc(N3CCOCC3)cc2)c1	JMJD2A Tudor inh inconclusive, G9a inh 7.94µM, HP1b binding inh inconclusive, BAZ2B block 31.6µM
COc1cc(OC)cc(C(=O)OCC(=O)NCc2ccco2)c1	JMJD2A Tudor inh inconclusive, G9a inh inconclusive, BAZ2B block 50µM (no result: Sfp inh)
COc1ccc(Nc2nc(N/N=C/c3ccc(N(C)C)cc3)nc(C)c2[N+](=O)[O-])cc1	JMJD2A Tudor inh inconclusive, G9a inh 5µM, BAZ2B block inconclusive
CC(NC(=O)CSc1ncccn1)c1ccccc1 (centres undefined)	none
Cc1cc(NC(=O)CSc2nnc(-c3ccc([N+](=O)[O-])cc3)o2)no1	JMJD2A Tudor inh 89µM, BAZ2B block 22µM
COc1ccc(Br)cc1/C=N/NC(=O)c1cc(Br)ccc1O	G9a inh 40µM, BAZ2B block 56µM (no result: JMJD2A Tudor inh, PLK1 PBD block, HP1b binding inh)
Cc1ccccc1Nc1cc2ccccc2c(=O)[nH]1	JMJD2A Tudor inh 45µM!, PLK1 PBD block inconclusive, G9a inh inconclusive
O=C(CCc1nc2sc3c(c2c(=O)[nH]1)CCCC3)N1CCN(c2ccccc2)CC1	BAZ2B block 56µM (no result: Sfp inh)
CC(=O)OCCCNc1cc(Sc2ccc(Cl)cc2)c2nonc2c1[N+](=O)[O-]	Sfp inh 50µM, PLK1 PBD block 1.2µM, G9a inh inconclusive
Cc1nc(NCc2ccccc2)c2nc(-c3ccccc3)n(CCN3CCCC3)c2n1	none (no result: JMJD2A Tudor inh, PLK1 PBD block, G9a inh, HP1b binding inh, BAZ2B block)
CCNc1nc(C#N)nc2c1ncn2-c1cccc(Cl)c1	none (no result: Sfp inh, PLK1 PBD block, G9a inh, HP1b binding inh, BAZ2B block)
O=C(CN(CC(=O)N1CCOCC1)S(=O)(=O)c1ccc(Br)s1)N1CCOCC1	JMJD2A Tudor inh inconclusive, PLK1 PBD block 24µM (no result: Sfp inh, G9a inh, BAZ2B block)
O=[N+]([O-])c1cc(NCCO)c(N2CCCCCC2)c2nonc12	none
CCCc1cc(=O)[nH]c(SCc2ccc(Cl)cc2)n1	none
Cc1cc(C)n(CCCNCC(O)c2ccccc2)n1 (centres undefined)	JMJD2A Tudor inh 79µM, G9a inh 22µM, HP1b binding inh inconclusive, BAZ2B block inconclusive
CCOC(=O)c1sc(NC(=O)C2c3ccccc3Oc3ccccc32)c(C#N)c1C	G9a inh 2.2µM (no result: Sfp inh, PLK1 PBD block)
CCN(CC)S(=O)(=O)c1ccc(N2CCCCC2)c(NC(=O)/C=C/c2ccc(OC)c(OC)c2)c1	none
CN(C)CCCN(C(=O)c1cc2cc([N+](=O)[O-])ccc2s1)c1nc2cc3c(cc2s1)OCCO3	JMJD2A Tudor inh inconclusive, G9a inh 20µM, BAZ2B block inconclusive (no result: Sfp inh)
Cn1c(=O)n(C)c2cc(S(=O)(=O)NCCc3ccccc3)ccc21	BAZ2B block inconclusive
Cc1nnc(SCC(=O)NC(=O)NC(C)(C)C)n1N	JMJD2A Tudor inh inconclusive, Sfp inh inconclusive, PLK1 PBD block 26.7µM, G9a inh inconclusive, HP1b binding inh inconclusive
O=C(COC(=O)c1ccc[nH]c1=O)Nc1ccc(S(=O)(=O)N2CCCC2)cc1	JMJD2A Tudor inh inconclusive
CC[N+]1(C)CCC(O)(/C=C/c2ccccc2)C(C(=O)/C=C/c2ccccc2)C1 (centres undefined)	JMJD2A Tudor inh 39.8µM, PLK1 PBD block inconclusive, HP1b binding inh 70.8µM (no result: Sfp inh, G9a inh, BAZ2B block)
Cc1ccccc1OCC(=O)Nc1ccc(S(=O)(=O)Nc2ncccn2)cc1	G9a inh inconclusive (no result: Sfp inh, PLK1 PBD block)
O=c1c2ccccc2nnn1CSc1nnc2sc3ccccc3n12	G9a inh 7.1µM (no result: JMJD2A Tudor inh, PLK1 PBD block, HP1b binding inh)
CCc1ccccc1NC(=O)CC(NCc1ccccc1)C(=O)O (centres undefined)	JMJD2A Tudor inh inconclusive, G9a inh 28µM
COc1ccc2c(c1)C(c1cc(OC)c(OC)c(OC)c1)CC(=O)O2 (centres undefined)	none (no result: JMJD2A Tudor inh, PLK1 PBD block, HP1b binding inh, BAZ2B block)
Cn1c2c(c(=O)n1-c1ccccc1)CSCC2	none (no result: Sfp inh, G9a inh, BAZ2B block)
CCC1CN(C(=O)Nc2cc(C)ccc2OC)c2cc(Cl)ccc2O1 (centres undefined)	none (no result: Sfp inh, PLK1 PBD block)

From PubChem
